Records with an inconclusive call do not appear. Calls of active or inactive are those of the source. Unless noted, calls follow the shape of the dose curve; as a rule, active = well fitted curve in the direction sought with a large enough effect in the repeat runs; inconclusive = weak or mixed curves; inactive = no such curve, though single readings can be large; an effect the other way counts as inactive or inconclusive.
Key:
[1] = qHTS assay to identify small molecule agonists of H2AX (AID 1224845; active = well fitted activation curve with a large enough effect in the signal ratio in the repeat runs, not every such curve was filed as active; the % refers to the signal ratio)
Summary of the method: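 Wild-type CHO-K1 cells, plated overnight, exposed 3hr at 37C to 15 concentrations (0.76% DMSO final). Lysed, then HTRF anti-pH2AX (S139) cryptate and anti-H2AX-d2 antibodies, 24 hr room temperature; 665/620 nm emission read.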

[2] = qHTS assay to identify small molecule agonists of the hypoxia (HIF-1) signaling pathway (AID 1224846; active = well fitted activation curve with a large enough effect in the signal ratio in the repeat runs, not every such curve was filed as active; the % refers to the signal ratio)
Summary of the method: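 Reporter induction in HRE-bla ME-180 cells is taken as agonism: cells sit 5 hrs after plating, receive compounds or DMSO only, incubate 17 hrs at 37C under 5% CO2, and are loaded with CCF4-AM for beta-lactamase FRET measurement.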

[3] = qHTS assay to identify small molecule agonists of H2AX - cell viability counter screen (AID 1224847; calls by dose curve; also: top concentration of the series differs between compounds; nearly all actives have a fitted effect of over 30% in size)
Summary of the method: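 CHO-K1 cells plated overnight at 37C, then exposed 3 h at 37C to compounds at 15 concentrations (0.76% DMSO final). Viability by CellTiter-Glo luminescence after 30 min at room temperature.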

[4] = qHTS assay to identify small molecule agonists of the estrogen related receptor (ERR) signaling pathway from Tox21 library (AID 1224849; calls by dose curve; also: nearly all actives have a fitted effect of over 15% in size); conditions: ERR reporter cell line, ONE-Glo luciferase, 18 h; at 92.4 µM (top of the series) unless noted
Summary of the method: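 Tox21 compounds tested for ERR agonism in an NTP reporter cell line: 18 h treatment at 37 C, then ONE-Glo luminescence.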

[5] = qHTS RealTime-Glo MT Cell Viability Assay in HepG2 cells - 24 hour (AID 1224867); also: nearly all actives have a fitted effect of over 50% in size
Summary of the method: (§1)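 Viability was tracked continuously by NanoLuc luminescence from prosubstrate reduced by living HepG2 cells, at successive time points over 40 h of compound exposure. Cells with reagent were preincubated 5 h at 37 °C before compound addition.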

[6] = qHTS RealTime-Glo MT Cell Viability Assay in HEK293 cells - 32 hour (AID 1224868); also: top concentration of the series differs between compounds; nearly all actives have a fitted effect of over 50% in size
Summary of the method: (§2)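 Viability tracked continuously by luminescence as live cells reduce a prosubstrate for NanoLuc; HEK293 cells preincubated 5 h, compound-treated at 37 C, and read at 0, 8, 16, 24, 32 and 40 h.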

[7] = A CellTox Green Cytotoxicity Assay to monitor cytotoxicity in HEK293 cells - 0 hour (AID 1224869); also: nearly all actives have a fitted effect of over 50% in size
Summary of the method: (§3)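 Tox21 screen in HEK293: membrane-impermeant cyanine dye fluoresces on binding dead-cell DNA; compound pinned 5 h post-seeding, plates held at 37 C, signal read repeatedly through 40 h.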

[8] = qHTS RealTime-Glo MT Cell Viability Assay in HepG2 cells - 40 hour (AID 1224870); also: nearly all actives have a fitted effect of over 50% in size
Summary of the method: (§4)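 HepG2 cells (600/well) mixed with RealTime-Glo MT reagent, settled 5 h at 37 C/5% CO2 before compound addition. Nonlytic NanoLuc luminescence from viable-cell prosubstrate reduction read repeatedly during 40 h treatment at 37 C.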

[9] = A CellTox Green Cytotoxicity Assay to monitor cytotoxicity in HEK293 cells - 40 hour (AID 1224871); also: nearly all actives have a fitted effect of over 45% in size
Summary of the method: as §3

[10] = qHTS RealTime-Glo MT Cell Viability Assay in HEK293 cells - 16 hour (AID 1224872)
Summary of the method: as §2

[11] = qHTS RealTime-Glo MT Cell Viability Assay in HepG2 cells - 8 hour (AID 1224873); also: nearly all actives have a fitted effect of over 55% in size
Summary of the method: as §4

[12] = qHTS RealTime-Glo MT Cell Viability Assay in HEK293 cells - 40 hour (AID 1224874); conditions: RealTime-Glo luminescence; max response: active compounds read low; also: nearly all actives have a fitted effect of over 50% in size
Summary of the method: (§5)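 HEK293 + NanoLuc + prosubstrate, 600 cells/well; 5 h, 37 C/5% CO2; compound 23 nL in DMSO by pintool; 37 C; luminescence read at 0, 8, 16, 24, 32 and 40 h time points.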

[13] = A CellTox Green Cytotoxicity Assay to monitor cytotoxicity in HEK293 cells - 24 hour (AID 1224875); also: nearly all actives have a fitted effect of over 45% in size
Summary of the method: as §3

[14] = A CellTox Green Cytotoxicity Assay to monitor cytotoxicity in HepG2 cells - 16 hour (AID 1224876); also: nearly all actives have a fitted effect of over 45% in size
Summary of the method: (§6)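 Measurements at 0, 8, 16, 24, 32 and 40 h of treatment captured CellTox Green fluorescence in HepG2 cells that had been co-plated with reagent and preincubated 5 h at 37 C/5% CO2.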

[15] = qHTS RealTime-Glo MT Cell Viability Assay in HepG2 cells - 32 hour (AID 1224877); also: nearly all actives have a fitted effect of over 55% in size
Summary of the method: as §1

[16] = A CellTox Green Cytotoxicity Assay to monitor cytotoxicity in HepG2 cells - 24 hour (AID 1224878); also: nearly all actives have a fitted effect of over 45% in size
Summary of the method: as §6

[17] = A CellTox Green Cytotoxicity Assay to monitor cytotoxicity in HepG2 cells - 40 hour (AID 1224879); also: nearly all actives have a fitted effect of over 40% in size
Summary of the method: as §6

[18] = qHTS RealTime-Glo MT Cell Viability Assay in HEK293 cells - 0 hour (AID 1224880)
Summary of the method: as §5

[19] = A CellTox Green Cytotoxicity Assay to monitor cytotoxicity in HEK293 cells - 32 hour (AID 1224881); also: nearly all actives have a fitted effect of over 40% in size
Summary of the method: as §3

[20] = qHTS assay to identify small molecule antagonists of the estrogen related receptor (ERR) signaling pathway from Tox21 library (AID 1224848); also: nearly all actives have a fitted effect of over 50% in size
Summary of the method: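 Quantitative high-throughput format: ERR reporter cells (2,000/well) pre-incubated 6 h, treated 18 h at 37 C with compounds in DMSO alongside positive and negative controls, then read by ONE-Glo luminescence.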
% is scaled to controls: 0 for no effect and ±100 for the full control effect.

O=C(NN1CCCC1)NS(=O)(=O)c1ccc(Cl)cc1
inactive: Potency [1] | outcome [2] | Potency [3] | activity change, positive = activation [4] 5.66% [at 42.5 µM] | Potency [5] | Potency [6] | Potency [7] | Potency [8] | Potency [9] | Potency [10] | Potency [11] | max response [12] 15.3% | Potency [13] | Potency [14] | Potency [15] | Potency [16] | Potency [17] | Potency [18] | Potency [19]

CCCCCCCCC(CO)CCCCCC (stereo not drawn)
inactive: Potency [1] | outcome [2] | Potency [3] | Potency [20] | activity change, positive = activation [4] 4.04% | Potency [6] | Potency [7] | Potency [8] | Potency [9] | Potency [10] | max response [12] 1.58% | Potency [13] | Potency [14] | Potency [15] | Potency [16] | Potency [17] | Potency [18] | Potency [19]

CCC(=O)OC(C)(C)C1CC=C(C)CC1 (stereo not drawn)
inactive: Potency [1] | outcome [2] | Potency [3] | Potency [20] | activity change, positive = activation [4] -6.48% | Potency [5] | Potency [7] | Potency [8] | Potency [9] | Potency [10] | Potency [11] | max response [12] -0.19% | Potency [13] | Potency [14] | Potency [15] | Potency [16] | Potency [17] | Potency [19]

CC[C@H](C)[C@H](N)C(=O)O
inactive: Potency [1] | outcome [2] | Potency [3] | Potency [20] | activity change, positive = activation [4] 5.77% [at 42.5 µM] | Potency [5] | Potency [6] | Potency [7] | Potency [8] | Potency [9] | Potency [10] | Potency [11] | max response [12] -1.16% | Potency [13] | Potency [14] | Potency [15] | Potency [16] | Potency [17] | Potency [18] | Potency [19]

CC(=O)OC/C=C/c1ccccc1
inactive: Potency [1] | outcome [2] | Potency [3] | activity change, positive = activation [4] 0.279% | Potency [5] | Potency [6] | Potency [7] | Potency [8] | Potency [9] | Potency [10] | Potency [11] | max response [12] 5.43% | Potency [13] | Potency [14] | Potency [15] | Potency [16] | Potency [17] | Potency [18] | Potency [19]

O=C(CCN1CCN2CCCC2C1)N1c2ccccc2Sc2ccc(Cl)cc21 (stereo not drawn)
inactive: activation (H2AX phosphorylation) [1] -2.77% [at 31.6 µM] | activation [2] -0.917% [at 15.8 µM] | activity change, negative = cytotoxicity [3] -4.72% [at 31.6 µM] | activity change, positive = activation [4] -13.2% [at 19 µM] | activity change, negative = cytotoxicity [5] -4.92% [at 15.8 µM] | activity change, negative = cytotoxic [6] -23% [at 15.8 µM] | cytotoxicity [7] -5.19% [at 15.8 µM] | activity change, negative = cytotoxic [8] -2.23% [at 15.8 µM] | cytotoxicity increase [9] 2.75% [at 15.8 µM] | activity change, negative = cytotoxicity [10] -13.3% [at 15.8 µM] | viability change, negative = cytotoxic [11] -2.56% [at 15.8 µM] | max response [12] -21.5% | activity change [13] 0.914% [at 15.8 µM, active compounds read high] | cytotoxicity increase [14] 6.02% [at 15.8 µM] | activity change, negative = cytotoxic [15] -4.67% [at 15.8 µM] | cytotoxicity [16] 14.6% [at 15.8 µM] | cytotoxicity increase [17] 22.2% [at 15.8 µM] | activity change, negative = cytotoxicity [18] -6.17% [at 15.8 µM] | cytotoxicity increase [19] 1.45% [at 15.8 µM]

Cl/C(=C\n1cncn1)c1ccc(Cl)cc1Cl
inactive: Potency [1] | outcome [2] | Potency [3] | activity change, positive = activation [4] -21.8% [at 42.5 µM] | Potency [5] | Potency [6] | Potency [7] | Potency [8] | Potency [9] | Potency [10] | Potency [11] | max response [12] -23.8% | Potency [13] | Potency [14] | Potency [15] | Potency [16] | Potency [17] | Potency [18] | Potency [19]

Cn1c(NCCN(CCO)CCCc2ccc([N+](=O)[O-])cc2)cc(=O)n(C)c1=O
inactive: Potency [1] | outcome [2] | Potency [3] | Potency [20] | activity change, positive = activation [4] 4.48% [at 42.5 µM] | Potency [5] | Potency [6] | Potency [7] | Potency [8] | Potency [10] | Potency [11] | max response [12] -12.1% | Potency [13] | Potency [15] | Potency [16] | Potency [17] | Potency [18] | Potency [19]

O=[N+]([O-])c1cccc(Cl)c1Cl
inactive: Potency [1] | outcome [2] | Potency [3] | Potency [20] | activity change, positive = activation [4] 2.5% | Potency [5] | Potency [6] | Potency [7] | Potency [8] | Potency [10] | Potency [11] | max response [12] -16.4% | Potency [14] | Potency [15] | Potency [16] | Potency [17] | Potency [18]

Cc1cc(CC(=O)O)c(C)n1-c1ccc(Cl)cc1
inactive: Potency [1] | outcome [2] | Potency [3] | Potency [20] | activity change, positive = activation [4] -14.3% [at 42.5 µM] | Potency [5] | Potency [6] | Potency [7] | Potency [8] | Potency [9] | Potency [10] | Potency [11] | max response [12] -0.616% | Potency [13] | Potency [14] | Potency [15] | Potency [16] | Potency [17] | Potency [18] | Potency [19]

O=C(O)[C@@H]1[C@H]2C[C@H]3c4[nH]c5ccccc5c4CCN3C[C@@H]2CC[C@@H]1O
inactive: Potency [1] | outcome [2] | Potency [3] | Potency [20] | activity change, positive = activation [4] 1.64% [at 42.5 µM] | Potency [5] | Potency [6] | Potency [7] | Potency [8] | Potency [9] | Potency [10] | max response [12] 1.89% | Potency [13] | Potency [15] | Potency [18] | Potency [19]

Source: PubChem BioAssay (Tox21)
